Laboratory results as given in PubChem BioAssay (EPA / NIEHS).
Active and inactive are the calls of the source. How the source made its calls: active means hit-call score of the fitted dose curve at least 0.9, where 1 is the maximum; inactive means score below 0.9.

test: ATG_Sox_CIS: Attagene CIS-FACTORIAL HepG2 Assay for human SRY-box transcription factor (SOX) (AID 2282960); details: HepG2 Attagene cis-factorial SOX reporter, mRNA; actives raise or lower the signal
Procedure: ATG_CIS is a cell-based, multiplexed-readout assay that uses HepG2, a human liver cell line, with measurements taken at 24 hours after chemical dosing in a 24-well plate.ATG_Sox_CIS is one of 52 assay component(s) measured or calculated from the ATG_CIS assay. It is designed to make measurements of mRNA induction, a form of inducible reporter, as detected with fluorescence intensity signals by Reverse transcription polymerase chain reaction (RT-PCR) and Capillary electrophoresis technology.Data from the assay component ATG_Sox_CIS was analyzed into 1 assay endpoint. This assay endpoint, ATG_Sox_CIS, was analyzed with bidirectional fitting relative to DMSO as the negative control and baseline of activity. Using a type of inducible reporter, measures of mRNA for gain or loss-of-signal activity can be used to understand the reporter gene at the transcription factor-level as they relate to the gene SOX1. Furthermore, this assay endpoint can be referred to as a primary readout, because this assay has produced multiple assay endpoints where this one serves a reporter gene function. To generalize the intended target to other relatable targets, this assay endpoint is annotated to the dna binding intended target family, where the subfamily is HMG box protein.
Human liver HepG2 cells are transiently transfected with multiple reporter transcription units (MRTUs) in 6-well plates using FuGene 6 reagent (Roche; 3 ml FuGene/1 mg DNA). The MRTU constructs are regulated by a cis-regulating element (promoter). […] A major difference between the CIS and TRANS system is that in CIS activities of endogenous TFs are measured, whereas the TRANS assay evaluates changes in activities of exogenous, chimeric NR-Gal4 proteins. […] At the end of 24 hour incubation, total RNA was isolated using TriZol reagent (Invitrogen). The isolated RNA is then reverse-transcribed using oligo(dT) primer and Mo-MLV reverse transcriptase (Invitrogen) with DNAse I (Ambion) treatment for 30 min. The one-tenth of the produced cDNA was amplified by PCR using Taq DNA polymerase (Invitrogen) and two reporter sequence-specific primers. The PCR products were fluorescently labeled by primer extension with 6-arboxyfluorescein (6-FAM) 5'-labeled reporter sequence-specific primer (2 min at 95 C, 20 s at 68 C and 10 min at 72 C) and these products were digested with 5U of HpaI (New England Biolabs) for 2h at 37 C. The fragments were purified using Qiaquick PCR columns (Qiagen), analyzed on an ABI 3130xL genetic analyzer (Applied Biosystems) with peak positions identified by using a set of X-rhodamine (ROX)-labeled MapMarker1000 molecular weight standards (BioVentures). The raw capillary electrophoresis data was processed using Attagraph software (Attagene).

| SMILES | outcome |
| --- | --- |
| CCCCCCOc1ccc(O)cc1 | inactive |
| CCC=C(C)C=O | inactive |
| CCO[Si](CCC#N)(OCC)OCC | inactive |
| CC(C)N1C(=O)c2ccccc2C1=O | inactive |
| COC(=O)c1ccc(C(=O)OC)cc1 | inactive |
| CC/C=C\CCOC(C)OCC (stereo not given) | inactive |
| CCC(C)(CCCC(C)C)OC(C)=O (stereo not given) | inactive |
| CC=CC(=O)C1=C(C)C=CCC1(C)C | inactive |
| CC(C)Cc1ccccc1 | inactive |
| CCCO | inactive |
| CC/C=C\CCCCO | inactive |
| CC(C)COC(=O)c1ccccc1 | inactive |
| CC(=O)OC(C)(C)C | inactive |
| CCCCCc1cccc(=O)o1 | inactive |
| CC(C)CCCC(C)(C)O | inactive |
| CCCCCCCCCCCCN1CCOCC1 | inactive |
| C[N+](C)(C)CCO | inactive |
| O=C(O)c1ccccc1O | inactive |
| COc1ccc2[nH]cc(CCNC(C)=O)c2c1 | inactive |
| NC(N)=S | inactive |

| SMILES | outcome |
| --- | --- |
| CCCCCC1CCC(=O)O1 (stereo not given) | inactive |
| O=S1(=O)CC(Cl)(Cl)C(Cl)(Cl)C1 | inactive |
| COc1cc(OC)c2ccc(=O)oc2c1 | inactive |
| CCn1cc(C(=O)O)c(=O)c2ccc(C)nc21 | inactive |
| CC1=CC[C@@H]2C[C@H]1C2(C)C | inactive |
| CC(C)C(=O)c1ccccc1 | inactive |
| CCCCCCC(O)CCOC(C)=O (stereo not given) | inactive |
| C=CC(C)(CCC=C(C)C)OC(=O)CC (stereo not given) | inactive |
| O=C1CCC(=O)N1 | inactive |
| O=C(O)c1ccco1 | inactive |
| CCCCCCCC1CCCC1=O (stereo not given) | inactive |
| CC1=CCC(C(C)C)=CC1 | inactive |
| C=C(C)C(N)=O | inactive |
| CCC(=O)OC(C)(C)C1CC=C(C)CC1 (stereo not given) | inactive |
| CN1CCc2cccc3c2[C@H]1Cc1ccc(O)c(O)c1-3 | inactive |
| ClCCOCCOCCCl | inactive |
| O=C1OC2(c3ccc(O)cc3Oc3cc(O)ccc32)c2ccccc21 | inactive |
| O=C(O)C1=NN(c2ccc(S(=O)(=O)O)cc2)C(=O)C1 | inactive |
| CCCCCCOC(C)=O | inactive |
| c1coc(CNc2ncnc3nc[nH]c23)c1 | inactive |
